RGS4-Gao reg: modulates binding of RGS4 to human Galphao. P09471. Multiplexed bead flow cytometry; actives lie on both sides. binding response (% of control), % at 10 µM. 220,000 compounds, 0.33% hits. AID 1415; in the data active means binding response below about 49% or above about 150%; inactive means in between;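 further: fluorescent Galphao activated with aluminum fluoride binding bead-coupled RGS4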
RGS8-Gao reg: regulators of human RGS8-Galphao interaction; P09471; multiplexed bead flow cytometry, RGS8-Galphao binding; actives lie on both sides; response (percent of control binding), % at 10 µM; 220,000 compounds, 0.34% hits; AID 1423; in the data active means response below about 60% or above about 140%; inactive means in between;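 further: Galphao activated as the GDP aluminium fluoride complex binding bead-coupled RGS8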
GSH bead fluor: compound fluoresces at 488/530 nm on GSH beads. GSH beads flow cytometry, compound fluorescence 488/530 nm; active compounds read high. 190,000 compounds, 0.25% hits. fluorescence (KMESF) at 10 µM; in the data active means fluorescence above about 89;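 further: glutathione beads carrying GST-tagged Bcl family fusion proteins plus one bare bead set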
RGS7-Gao reg: regulators of human RGS7-Galphao interaction; P09471; Multiplexed bead flow cytometry, RGS7-Galphao binding; actives lie on both sides; binding response (% of control), % at 10 µM; 220,000 compounds, 0.35% hits; in the data active means binding response below about 49% or above about 150%; inconclusive means no clear call, values can overlap the other calls; inactive means in between;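 further: fluorescent Galphao held in activated GDP-AlF4 state binding bead-coupled RGS7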
Avidin bead fluor: compound fluoresces at 488/530 nm on avidin beads; fluorescence (KMESF) at 10 µM; AID 1775; compound fluorescence 488/530 nm, flow cytometry; active compounds read high; 220,000 compounds, 0.38% hits; in the data active means fluorescence above about 47
RGS16-Gao: regulators of human RGS16-Galphao interaction | bead-based flow cytometry RGS16-Galphao binding, fluorescence; actives lie on both sides | binding response (% of control), % at 10 µM | 220,000 compounds, 0.38% hits | AID 1441;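 further: Galphao activated by GDP with aluminum fluoride before binding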
RGS-Gao: RGS4-Galphao interaction regulator (human) | shares compounds with RGS16-Gao | multiplexed bead flow cytometry, RGS–Galpha-o binding | RGS4–Galpha-o binding response, % at 10 µM | 1,600 compounds, 99% hits | AID 1504;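 further: fluorescently labeled Galpha-o bound to GDP with aluminium fluoride binding biotinylated RGS beads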
Target sequence (P09471 whole entry, looked up): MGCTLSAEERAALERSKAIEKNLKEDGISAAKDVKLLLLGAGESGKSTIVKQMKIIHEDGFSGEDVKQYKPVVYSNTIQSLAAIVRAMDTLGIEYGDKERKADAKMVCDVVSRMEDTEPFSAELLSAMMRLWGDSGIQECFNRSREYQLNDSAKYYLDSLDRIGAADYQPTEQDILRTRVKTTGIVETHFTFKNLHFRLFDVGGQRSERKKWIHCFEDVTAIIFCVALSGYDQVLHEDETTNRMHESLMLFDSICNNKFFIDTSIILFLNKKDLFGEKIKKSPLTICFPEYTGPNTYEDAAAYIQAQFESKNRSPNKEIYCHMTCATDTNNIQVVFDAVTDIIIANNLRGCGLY
Target sequence (P49798 whole entry, looked up): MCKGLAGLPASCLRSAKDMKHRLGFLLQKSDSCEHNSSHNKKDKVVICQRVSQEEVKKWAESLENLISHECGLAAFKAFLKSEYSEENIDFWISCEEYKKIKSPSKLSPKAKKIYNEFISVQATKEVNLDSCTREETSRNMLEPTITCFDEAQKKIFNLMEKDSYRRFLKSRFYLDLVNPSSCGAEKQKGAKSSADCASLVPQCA
Biotin-avidin: counter-screen: compounds disrupting biotin binding to avidin beads | shares compounds with RGS16-Gao | streptavidin beads, fluorescein-biotin binding, flow cytometry | inhibition, % at 10 µM | 1,700 tested, under 10 active | AID 1783;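 active means inhibition above 50%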;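 further: median green fluorescence of gated singlet beads compared with DMSO control wells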
RGS8-Gao confirm: confirmation of regulators of human RGS8-Galphao interaction. shares compounds with RGS16-Gao. bead-based flow cytometry RGS8-Galphao binding, fluorescence; actives lie on both sides. binding response (% of control), % at 10 µM. 1,700 compounds, 3% hits. AID 1836; in the data active means binding response below about 72% or above about 130%; inactive means in between;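 further: Galphao activated as GDP AlF4 complex before binding bead RGS8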
RGS7-Gao single: confirmation of regulators of human RGS7-Galphao interaction. shares compounds with RGS16-Gao. bead-based flow cytometry RGS7-Galphao binding; actives lie on both sides. response (percent of control binding), % at 10 µM. 1,700 compounds, 7.8% hits. AID 1837; in the data active means response below about 75% or above about 130%; inactive means in between;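 further: fluorescent Galphao activated with GDP and aluminum fluoride binding bead-coupled RGS7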
RGS16-Gao single: RGS16-Galphao interaction regulation, single point confirmation. AID 1838. shares compounds with RGS16-Gao. 1,700 compounds, 4% hits. bead-based flow cytometry, RGS16-Galphao binding; actives lie on both sides. response (% of control binding), % at 10 µM; in the data active means response below about 74% or above about 130%; inactive means in between;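 further: Galphao activated as the GDP aluminium fluoride complex binding bead-coupled RGS16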
RGS4-Gao confirm: confirmation of regulators of human RGS4-Galphao interaction. shares compounds with RGS16-Gao. RGS4-Galphao binding, multiplexed bead flow cytometry; actives lie on both sides. binding response (% of control), % at 10 µM. 1,700 compounds, 4% hits; in the data active means binding response below about 74% or above about 130%; inactive means in between
RGS19-Gao conf: confirmation of regulators of human RGS19-Galphao interaction. bead-based flow cytometry RGS19-Galphao binding; actives lie on both sides. AID 1841. shares compounds with RGS16-Gao. 1,700 compounds, 5% hits. response (percent of control binding), % at 10 µM; in the data active means response below about 50% or above about 160%; inactive means in between
Large screens that a line does not name were inactive (follow-up assays come after a bar, where shown); [ ] = another dose, or the depositor's remark. Compounds with a hit are over-represented: about 1.2% of the library has one in this group of screens. Unless noted, how the calls were made is not given here.

N=C1C(c2nc3ccccc3s2)=C(O)CN1c1ccccc1	none
CCN(CC)c1ccc(NC(=O)c2cccc(F)c2)c(C)c1	RGS4-Gao reg 44.7, RGS8-Gao reg 53.1, RGS7-Gao reg 40.3 | Biotin-avidin inactive | RGS8-Gao confirm inactive | RGS7-Gao single inactive | RGS16-Gao single inactive | RGS4-Gao confirm inactive | RGS19-Gao conf inactive
COc1ccc(-c2csc(NC(=O)c3ccc(OCC(=O)N4CCOCC4)c(OC)c3)n2)cc1OC	RGS16-Gao 18 | RGS-Gao 97 | Biotin-avidin inactive | RGS8-Gao confirm inactive | RGS7-Gao single inactive | RGS16-Gao single inactive | RGS4-Gao confirm inactive | RGS19-Gao conf inactive
O=C(CCC1CCCCC1)Nc1ccc(C(=O)c2ccncc2)cc1	none
O=C(/C=C/c1ccc2c(c1)OCO2)Nc1nc(-c2ccc(F)cc2)cs1	RGS16-Gao 183[activator] | RGS-Gao 82 | Biotin-avidin inactive | RGS8-Gao confirm inactive | RGS7-Gao single inactive | RGS16-Gao single inactive | RGS4-Gao confirm inactive | RGS19-Gao conf inactive
O=C(CCSc1nnc2ccc3ccccc3n12)Nc1ccc(F)cc1	none (no result: RGS4-Gao reg, RGS8-Gao reg, RGS7-Gao reg, Avidin bead fluor, RGS16-Gao) | Biotin-avidin inactive | RGS8-Gao confirm inactive | RGS7-Gao single inactive | RGS16-Gao single inactive | RGS4-Gao confirm inactive | RGS19-Gao conf inactive
O=C(NCc1ccc2c(c1)OCO2)NC12CC3CC(CC(C3)C1)C2	RGS8-Gao reg 149[activator] | RGS-Gao 136 | Biotin-avidin inactive | RGS8-Gao confirm inactive | RGS7-Gao single inactive | RGS16-Gao single inactive | RGS4-Gao confirm inactive | RGS19-Gao conf 223[activator]
Cc1cc(C)c(NC(=O)c2cnn(C)c2)c(C)c1	RGS4-Gao reg -6.8, RGS8-Gao reg 4.6, RGS7-Gao reg 2.0 | Biotin-avidin inactive | RGS8-Gao confirm inactive | RGS7-Gao single inactive | RGS16-Gao single inactive | RGS4-Gao confirm inactive | RGS19-Gao conf inactive
CCN1CCCC1CNCc1cccc(OC)c1OCc1ccc(F)cc1 (configuration not stated)	RGS16-Gao 19.9 | RGS-Gao 90.6 | Biotin-avidin inactive | RGS8-Gao confirm inactive | RGS7-Gao single inactive | RGS16-Gao single inactive | RGS4-Gao confirm inactive | RGS19-Gao conf inactive
Cc1cccc(C(=O)N2CCN(c3ccc(N4CCOCC4)nn3)CC2)c1	RGS4-Gao reg 29.3, RGS8-Gao reg 37.1, RGS7-Gao reg inconclusive, RGS16-Gao 21.9 (no result: GSH bead fluor) | Biotin-avidin inactive | RGS8-Gao confirm inactive | RGS7-Gao single inactive | RGS16-Gao single inactive | RGS4-Gao confirm inactive | RGS19-Gao conf inactive
CCCc1nnc(NS(=O)(=O)c2ccc(OC)cc2)s1	none
CCc1ccc(CCC(=O)Nc2nnc(C)s2)o1	none
O=C(Nc1cccc2ncccc12)c1cccnc1	none (no result: RGS4-Gao reg, RGS8-Gao reg, RGS7-Gao reg, Avidin bead fluor, RGS16-Gao) | Biotin-avidin inactive | RGS8-Gao confirm inactive | RGS7-Gao single inactive | RGS16-Gao single inactive | RGS4-Gao confirm inactive | RGS19-Gao conf inactive
CCOC(=O)Cc1csc(NC(=O)c2csc3c2CCCC3)n1	RGS4-Gao reg 29, RGS8-Gao reg 14, RGS7-Gao reg 19 | Biotin-avidin inactive | RGS8-Gao confirm inactive | RGS7-Gao single inactive | RGS16-Gao single inactive | RGS4-Gao confirm inactive | RGS19-Gao conf inactive
Cc1ccccc1N=C(NOCc1ccc(Cl)cc1Cl)c1nonc1N	none (no result: RGS4-Gao reg, RGS8-Gao reg, RGS7-Gao reg, Avidin bead fluor, RGS16-Gao) | Biotin-avidin inactive | RGS8-Gao confirm inactive | RGS7-Gao single inactive | RGS16-Gao single inactive | RGS4-Gao confirm inactive | RGS19-Gao conf inactive

Screening data as filed in PubChem.
